We go through 24 molecules from PubChem BioAssay.

Molecules are shown by their SMILES. Unmarked numbers belong to inactive results. How the calls were made is not given here.

A word on the inhibition: it is the percentage by which the read-out fell short of the control.

Sequence of Pantothenate synthetase (Mycobacterium tuberculosis (strain ATCC 25618 / H37Rv)) (P9WIL5 whole entry, looked up): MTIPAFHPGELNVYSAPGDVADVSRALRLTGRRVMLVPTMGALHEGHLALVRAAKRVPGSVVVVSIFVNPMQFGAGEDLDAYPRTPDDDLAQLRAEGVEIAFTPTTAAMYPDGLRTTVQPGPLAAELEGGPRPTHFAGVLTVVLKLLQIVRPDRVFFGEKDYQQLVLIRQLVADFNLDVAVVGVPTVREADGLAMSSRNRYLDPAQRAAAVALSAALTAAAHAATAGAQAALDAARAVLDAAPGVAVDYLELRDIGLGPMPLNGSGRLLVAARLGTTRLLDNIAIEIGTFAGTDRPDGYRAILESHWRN

This assay has as its target Pantothenate synthetase (Mycobacterium tuberculosis (strain ATCC 25618 / H37Rv)) (UniProt P9WIL5). Description: Coupled enzyme confirmation of inhibitors against recombinant Mtb PanC (AID 375).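 Further: 0% = full reaction with vehicle and 100% = no enzyme background.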 The conditions noted are these: coupled enzyme assay; at 10 µM, stronger effect = higher value.
Consider `Cc1c(NC(=O)C(C)OC(=O)COc2cccc3c2OC(C)(C)C3)c(=O)n(-c2ccccc2)n1C` (centres undefined), for which the inhibition was 5%. To `CC(=O)Nc1ccc2c(c1)nc(CCNC(=O)c1ccccc1)n2C` belongs 0%; to `O=C(C1CCN(C2CC(=O)N(c3ccc(F)cc3)C2=O)CC1)N1CCOCC1` (centres undefined), 0%; to `CCOc1ccc(-c2nc(N)ncc2-c2ccccc2)c(O)c1`, 0%. The figure for `CCC(=O)N1Cc2ccccc2-c2ccccc2C1=O` is 0%; for `C#CC1(O)CC(C)N(C)C(C)C1` (centres undefined) it is 6%. The figure for `Cc1cc(C)n(C(=O)CNC(=O)C2COc3ccccc3O2)n1` (centres undefined) is 1%; for `COc1cccc(Cn2c(OCC3CCCO3)nc3c2c(=O)n(C)c(=O)n3C)c1` (centres undefined) it is 3%; for `CCN1C(=O)c2cccc3c(NC(=O)c4ccc(S(=O)(=O)N(C)C)cc4)ccc1c23` it is 1%.

Consider `COc1ccc(S(=O)(=O)Nc2ccc(Cl)cn2)c(C)c1C`, for which the inhibition was 1%. To `CC1=C(/C=C/C(C)=C/C=C/C(C)=C/C(=O)O)C(C)(C)CCC1` belongs 0%. The figure for `CC(C)C(OC(=O)c1ccco1)C(=O)NCc1ccccc1` (centres undefined) is 5%; for `COc1ccccc1OC(=O)c1ccc2nsnc2c1` it is 0%.

Regarding `CCc1cc2c(=O)c(-c3ccc4c(c3)OCCO4)coc2cc1OC(=O)c1ccco1`, the inhibition is 0%. The figure for `O=C(COC(=O)CCC(=O)c1cccs1)NCc1ccco1` is 0%.

Regarding `Cc1ccccc1C(=O)N1CCC(C(=O)Nc2ccc(S(=O)(=O)N3CCCC3)cc2)CC1`, the inhibition was 3%. As for `CCN(CC(=O)NC(=O)NCc1ccco1)Cc1nc2ccccc2c(=O)[nH]1`, the inhibition was 0%. In the case of `CCOc1ccccc1C(=O)NC(C)c1ccc2c(c1)OCO2` (centres undefined), the inhibition was 0%. The figure for `C=CCn1c(SC(C)C(=O)NC2(C#N)CCCCC2)nnc1-c1ccc(OC)cc1` (centres undefined) is 5%; for `CCOc1ccccc1NC(=O)CN(C)S(=O)(=O)c1cccc2nsnc12` it is 11%; for `O=C(CSc1nnc(Cn2c(=O)sc3ccccc32)n1-c1ccccc1)Nc1nccs1` it is 1%. To `COc1ccc(-c2cc(C(=O)NCCc3ccccc3)no2)cc1OC` belongs 4%; to `O=C(c1ccc(CNS(=O)(=O)c2cccc(C(F)(F)F)c2)cc1)N1CCOCC1`, 0%. The figure for `OC1C=CSc2nc3ccccc3n21` (centres undefined) is 0%.
